High-throughput results deposited in PubChem BioAssay by National Center for Advancing Translational Sciences (NCATS).
Hits are enriched below; roughly 7.3% of the tested compounds scored in any of these assays.
ELG1 genotox – qHTS screen for small molecules that induce genotoxicity in human embryonic kidney (HEK293T) cells expressing luciferase-tagged ELG1 | HEK293T ELG1-luciferase reporter, luminescence, 16 h | Potency, µM (series often up to 46 µM), usual class: activators | actives 1.3% (n = 330,000); also: nearly all actives have a fitted effect of over 60% in size
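Genotoxic stress is detected as increased luminescence from luciferase-tagged ELG1 in HEK293T cells, measured with ONE-Glo after a 16 hr treatment at 37 °C.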
FLuc modulator – qHTS profiling assay for firefly luciferase inhibitor/activator using purifed enzyme and Km concentrations of substrates (counterscreen for miR-21 project); Luciferin 4-monooxygenase (Photinus pyralis), P08659; AID 588342, 2011; actives 6.9% (n = 360,000); purified FLuc, Km substrates, luminescence inhibition; Potency, µM (top dose mostly 57.5 µM), hits mostly inhibitors; also: nearly all actives have a fitted effect of over 55% in size
Target sequence (P08659 whole entry, looked up): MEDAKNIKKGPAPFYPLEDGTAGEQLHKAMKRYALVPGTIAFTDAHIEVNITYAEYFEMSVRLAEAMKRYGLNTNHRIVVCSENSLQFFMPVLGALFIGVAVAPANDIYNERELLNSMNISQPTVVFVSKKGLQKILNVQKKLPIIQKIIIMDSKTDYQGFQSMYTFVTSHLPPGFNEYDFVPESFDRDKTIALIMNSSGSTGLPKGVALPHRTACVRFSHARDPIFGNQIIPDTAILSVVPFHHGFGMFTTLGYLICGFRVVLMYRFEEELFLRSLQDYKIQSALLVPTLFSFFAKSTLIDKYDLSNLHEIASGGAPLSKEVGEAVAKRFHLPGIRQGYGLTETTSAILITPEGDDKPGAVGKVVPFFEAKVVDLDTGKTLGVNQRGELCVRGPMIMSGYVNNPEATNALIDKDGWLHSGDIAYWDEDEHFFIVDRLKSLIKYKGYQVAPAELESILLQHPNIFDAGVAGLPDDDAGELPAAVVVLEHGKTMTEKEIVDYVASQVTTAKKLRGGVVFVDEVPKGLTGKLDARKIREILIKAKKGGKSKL
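Biochemical qHTS of compounds, final roughly 60 µM downward over six points, against 10 nM purified firefly luciferase using Km concentrations of substrates (10 uM D-luciferin, 10 uM ATP) in Tris acetate pH 7.5 buffer; luminescence output.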
Rab9 prom act – qHTS Assay for Rab9 Promoter Activators; Huh7 Rab9 promoter-luciferase reporter, luminescence, 24 h; Potency, µM (top dose mostly 9.22 µM), most hits filed as activators; actives 2.8% (n = 320,000); AID 485297, 2010; also: nearly all actives have a fitted effect of over 60% in size
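Luciferase signal after 10 min detection reagent at ambient indicates Rab9 promoter upregulation; stably transfected Huh7 cells were treated 24 h with compound in DMSO at 37 °C, 5% CO2.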
NPC1 prom act – qHTS Assay for NPC1 Promoter Activators; Huh7 NPC1 promoter luciferase reporter, 24 h; actives 2.4% (n = 320,000); Potency, µM (titrated, usually from 9.22 µM), actives largely listed as activators; also: nearly all actives have a fitted effect of over 60% in size
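Compounds in DMSO were transferred onto Huh7 NPC1-luciferase reporter cells pre-incubated 2 h; after 24 h at 37 °C, Amplite reagent was dispensed and luminescence recorded 10 min later.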
SMN2 splice up – qHTS Assay for Enhancers of SMN2 Splice Variant Expression | Potency, µM (titrated, usually from 46.1 µM), usual class: activators | actives 2.8% (n = 210,000) | HEK293 SMN2-luciferase splicing reporter, luminescence, 30-36 h; also: nearly all actives have a fitted effect of over 55% in size
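HEK293 cells carry an SMN2 […]–luciferase reporter in which exon 7 inclusion puts luciferase in frame. Cells were plated 10-12 h before compound addition, then incubated 30-36 h at 37C. ONE-Glo luminescence was read; sodium butyrate at 4.5 mM final served as control.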
KinaseGlo FLuc – Counterscreen for Luciferase (Kinase-Glo TM) Inhibition; Luciferin 4-monooxygenase (Photuris pensylvanica), Q27757; Kinase-Glo luciferase, ATP luminescence, 8 min; Potency, µM (top dose mostly 38.3 µM), hits mostly inhibitors; actives 0.28% (n = 200,000); also: nearly all actives have a fitted effect of over 60% in size
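Compound is pinned into ATP-containing buffer (10 uM ATP, imidazole pH 7.2, 7 mM MgCl2). Kinase-Glo luciferase reagent is then added. Light output is recorded following an 8-min room-temperature incubation.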
Large screens that a line does not name were inactive. Calls follow the shape of the dose curve; as a rule, active = well fitted curve in the direction sought with a large enough effect; inconclusive = small, poorly fitted or top-dose-only effect, or another doubt; inactive = no such curve, though single readings can be large; an effect the other way counts as inactive or inconclusive.

O=C(CSc1cccs1)Nc1ccc2ccccc2c1	ELG1 genotox inconclusive, FLuc modulator 21.3µM, Rab9 prom act inconclusive, NPC1 prom act inconclusive
O=C(N/N=C/c1cn(-c2ccccc2)nc1-c1cc2ccccc2o1)c1ccccc1Br	ELG1 genotox inconclusive, FLuc modulator 15µM, Rab9 prom act inconclusive, NPC1 prom act 3.2µM, SMN2 splice up 4.5µM
Cc1ccc(NC(=O)c2cc3ccccc3oc2=O)cc1S(=O)(=O)N(C)C	FLuc modulator 0.0757µM (no result: SMN2 splice up, KinaseGlo FLuc)
Clc1ccc(OCc2nnc(-c3ccccc3Br)o2)c(Cl)c1	ELG1 genotox inconclusive, FLuc modulator 6µM, Rab9 prom act 4µM, NPC1 prom act 3.2µM, SMN2 splice up inconclusive
CCOc1ccc(CNC(=O)CSc2nnc(C)c3c(C)n(-c4ccc(Cl)cc4)nc23)cc1	none (no result: ELG1 genotox, Rab9 prom act, NPC1 prom act, SMN2 splice up, KinaseGlo FLuc)
OC1CCN(c2c3c(nc4cc(-c5ccc(Cl)cc5)nn24)CCC3)CC1	FLuc modulator inconclusive
C=CCn1c(C)cc(C(=O)COC(=O)C2CC(=O)N(CCc3ccc(OC)c(OC)c3)C2)c1C (configuration not stated)	none (no result: SMN2 splice up, KinaseGlo FLuc)
COc1cc(/C=N/O)ccc1OCc1ccc(C(=O)O)cc1	ELG1 genotox inconclusive, FLuc modulator 0.054µM, Rab9 prom act 0.089µM, NPC1 prom act inconclusive, SMN2 splice up 0.4µM
C[C@H]1Cc2c(-c3ccccc3)nc3c(c2CO1)CN(C(=O)c1cccnc1)CC3	none (no result: ELG1 genotox, FLuc modulator, Rab9 prom act, NPC1 prom act)
CCN(CC)c1ccc(C(=O)N/N=C/c2ccc(OC)cc2OC)cc1	FLuc modulator inconclusive
Cc1nc2sc(-c3ccccc3)cc2c(=O)n1N	ELG1 genotox inconclusive, FLuc modulator 0.67µM, Rab9 prom act inconclusive, NPC1 prom act 0.1µM (no result: SMN2 splice up, KinaseGlo FLuc)
COc1ccc(OC)c(NC(=O)Cn2c(=O)cc(-c3ccccc3)c3c(C)nn(C)c32)c1	none (no result: ELG1 genotox, Rab9 prom act, NPC1 prom act, SMN2 splice up, KinaseGlo FLuc)
O=S(c1ccccc1)c1ccc2nnnn2n1 (configuration not stated)	none (no result: ELG1 genotox, FLuc modulator, Rab9 prom act, NPC1 prom act, SMN2 splice up)
COc1ccc(-c2nnc(-c3ccccc3O)o2)cc1	ELG1 genotox inconclusive, FLuc modulator 2.39µM, Rab9 prom act inconclusive, NPC1 prom act inconclusive (no result: SMN2 splice up, KinaseGlo FLuc)
COc1ccccc1N1CCN(c2nc(-c3ccc(C)cc3)nc3ccccc23)CC1	none (no result: ELG1 genotox, Rab9 prom act, NPC1 prom act, SMN2 splice up, KinaseGlo FLuc)
Cc1ccc2nc(CCc3nc4ccc(C)cc4o3)oc2c1	none
CCn1c(CCNC(=O)c2cccs2)nnc1SCC(=O)NC1CCCCC1	none
CC(=O)NCCc1nc2cc(NC(=O)Nc3ccccc3)ccc2n1C	ELG1 genotox inconclusive, FLuc modulator 6.75µM, Rab9 prom act 3.98µM, NPC1 prom act 2.24µM (no result: SMN2 splice up, KinaseGlo FLuc)
O=S1(=O)N=C(Nc2ccc(N3CCOCC3)cc2)c2ccccc21	FLuc modulator 13µM, SMN2 splice up inconclusive
O=C1O/C(=C/Br)CCC1c1cccc2ccccc12 (configuration not stated)	none (no result: ELG1 genotox, FLuc modulator)
CCCc1nn(C)c(C(=O)Nc2ccc(Cl)cc2)c1Cl	none
O=C(NCC1CCCO1)c1ccccc1-c1nc(-c2ccccc2F)no1 (configuration not stated)	FLuc modulator inconclusive (no result: SMN2 splice up, KinaseGlo FLuc)
N/C(=N\OS(=O)(=O)c1ccc(Cl)cc1)c1cccnc1	none
Cc1ccc(C2CC(=O)Oc3ccc(C(C)(C)C)cc32)cc1 (configuration not stated)	none (no result: ELG1 genotox, FLuc modulator, Rab9 prom act, NPC1 prom act, SMN2 splice up)
Cn1nccc1C(=O)Nc1ccc2c(c1)OCCO2	ELG1 genotox inconclusive, FLuc modulator 12µM, Rab9 prom act 1.58µM, NPC1 prom act 3.16µM, KinaseGlo FLuc 12.6µM (no result: SMN2 splice up)
Cc1ccc(C(=O)Nc2cc(-c3nc4cc(Cl)ccc4o3)ccc2C)c(C)c1	none (no result: ELG1 genotox, Rab9 prom act, NPC1 prom act, KinaseGlo FLuc)
Cc1ccccc1Cn1c(=O)n(CCCCC(=O)NCc2ccc3c(c2)OCO3)c(=O)c2ccccc21	none (no result: ELG1 genotox, Rab9 prom act, NPC1 prom act, KinaseGlo FLuc)
COc1ccc(NC(=O)c2ccc(COc3ccc(C)cc3)o2)cc1	FLuc modulator 10.7µM (no result: SMN2 splice up)
NC(CCC(=O)N[C@@H](CS)C(=O)NCC(=O)O)C(=O)O (some centres not stated)	none (no result: ELG1 genotox, FLuc modulator, Rab9 prom act, NPC1 prom act)
Cc1ccc(-c2cc(C(=O)NCCCn3ccnc3)c3ccccc3n2)s1	FLuc modulator 17µM
COc1ccc(Cc2ccc3[nH]c(=O)cc(C)c3c2)cc1S(=O)(=O)O	none (no result: ELG1 genotox, FLuc modulator, Rab9 prom act, NPC1 prom act)
Cc1ccc(C2=Nc3ccccc3NC(c3ccncc3)=N2)cc1	none (no result: ELG1 genotox, Rab9 prom act, NPC1 prom act, KinaseGlo FLuc)
Cc1ccc(/C=N/Nc2ccc(F)cc2)s1	FLuc modulator inconclusive (no result: SMN2 splice up, KinaseGlo FLuc)
Cc1ccc(C(=O)COC(=O)C(C)N2C(=O)C3C4C=CC(C4)C3C2=O)cc1C (configuration not stated)	FLuc modulator 13µM (no result: SMN2 splice up, KinaseGlo FLuc)
